Experimental findings from PubChem BioAssay (NCI) are described below.

The nature of assay [1]: NCI Yeast Anticancer Drug Screen. Data for the rad50 strain (AID 155).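 Also: 0% = growth of vehicle-only cultures of the same strain.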 As to conditions: S. cerevisiae rad50 strain growth inhibition, stronger effect = higher value. The method in brief: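 DNA repair mutant yeast, compound exposure, growth read-out; inhibition is taken relative to vehicle.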
The nature of assay [2]: NCI Yeast Anticancer Drug Screen. Data for the mec2-1 strain (AID 157). The note with it: S. cerevisiae mec2-1 strain, stronger effect = higher value. The method, boiled down:
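Cells of the genetically defined mec2-1 yeast strain are incubated with test compound. Inhibition of growth is calculated against vehicle-treated controls.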

A short description of assay [3]: NCI Yeast Anticancer Drug Screen. Data for the sgs1 mgt1 strain (AID 161).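 Also: 0% = growth of cultures given vehicle only.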 As to conditions: S. cerevisiae sgs1 mgt1 strain, stronger effect = higher value. The method, boiled down: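 Test agents were incubated with a DNA-repair-mutant yeast strain. Growth was then read and compared against vehicle-treated controls.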
Assay [4] is described as follows: NCI Yeast Anticancer Drug Screen. Data for the cln2 rad14 strain (AID 165).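 Also: 0% = growth equal to vehicle treated cultures.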 As to conditions: S. cerevisiae cln2 rad14 strain, stronger effect = higher value. The method in brief: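 The screen exposed genetically defined yeast (cln2 rad14) to test compounds and scored growth inhibition relative to vehicle-treated controls.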
Assay [5] in a line: NCI Yeast Anticancer Drug Screen. Data for the bub3 strain (AID 167). As to conditions: S. cerevisiae bub3 mutant strain, stronger effect = higher value. The method in brief: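 In this screen, a yeast mutant lacking normal mitotic checkpoint function is challenged with compound. Relative growth versus vehicle gives the inhibition value.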
Assay [6] in a line: NCI Yeast Anticancer Drug Screen. Data for the mlh1 rad18 strain (AID 175). As to conditions: S. cerevisiae mlh1 rad18 strain growth inhibition, stronger effect = higher value. The method in brief:
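Compound-treated yeast growth, normalised to vehicle controls. Strain bears defined DNA repair mutations.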

Setting [7] is: at 5.0 µM (retest, dose inferred, filed as 0.5).
Setting [8] is: at 50.0 µM (retest, dose inferred, filed as 5.0).

Compounds without any hit were thinned out: in the full panel of roughly 79,000, 15% have a hit. Values without a mark were called inactive. Activity calls are given as the source filed them. Rule as the data show it: active = growth inhibition above about 70%; inactive = the rest.

Consider `Cc1ccc(O)c(C(c2ccc([N+](=O)[O-])cc2)c2cc(C)ccc2O)c1`, for which the growth inhibition in assay [1] (setting [7]) was 68%; in assay [1] (setting [8]), 95% (active); in assay [1] (at 50.0 µM), 91.2% (active); in assay [2] (setting [7]) it was 90% (active); in assay [2] (setting [8]), 98% (active); in assay [2] (at 50.0 µM) it was 92.9% (active). For the same compound, the growth inhibition in assay [3] (setting [7]) was 51%; in assay [3] (setting [8]), 57%; in assay [3] (at 50.0 µM), 39%; in assay [4] (setting [7]), 73% (active); in assay [4] (setting [8]) it was 53%; in assay [4] (at 50.0 µM), 89.7% (active). Moreover, the growth inhibition was 93% (active) in assay [5] (setting [7]); 52% in assay [5] (setting [8]); 90.9% (active) in assay [5] (at 50.0 µM); 84% (active) in assay [6] (setting [7]); 96% (active) in assay [6] (setting [8]); 91.3% (active) in assay [6] (at 50.0 µM).

For `O=C1C(N2CCOCC2)=C(Cl)C(=O)c2ncccc21`, the growth inhibition in assay [1] (setting [7]) is 66%; in assay [1] (setting [8]), 95% (active); in assay [1] (at 50.0 µM), 83.8% (active); in assay [2] (setting [7]) it was 30%; in assay [2] (setting [8]), 97% (active); in assay [2] (at 50.0 µM), 83.8% (active). In addition, the growth inhibition is 35% in assay [3] (setting [7]); 96% (active) in assay [3] (setting [8]); 89.8% (active) in assay [3] (at 50.0 µM); 13% in assay [4] (setting [7]); 92% (active) in assay [4] (setting [8]); 89% (active) in assay [4] (at 50.0 µM). For the same compound, the growth inhibition was 31% in assay [5] (setting [7]); 97% (active) in assay [5] (setting [8]); 89.7% (active) in assay [5] (at 50.0 µM); 61% in assay [6] (setting [7]); 96% (active) in assay [6] (setting [8]); 89.3% (active) in assay [6] (at 50.0 µM).

As to `CCOC(=O)C(=O)CC(=O)C(Br)C(Br)c1ccc(Cl)cc1` (configuration not stated), the growth inhibition is 78% (active) in assay [1] (setting [7]); 99% (active) in assay [1] (setting [8]); 99.5% (active) in assay [1] (at 50.0 µM); 85% (active) in assay [2] (setting [7]); 99% (active) in assay [2] (setting [8]); 99.6% (active) in assay [2] (at 50.0 µM). Further, the growth inhibition in assay [3] (setting [7]) is 97% (active); in assay [3] (setting [8]) it was 99% (active); in assay [3] (at 50.0 µM), 99.4% (active); in assay [4] (setting [7]), 69%; in assay [4] (setting [8]), 100% (active); in assay [4] (at 50.0 µM), 99% (active). The growth inhibition in assay [5] (setting [7]) is 92% (active); in assay [5] (setting [8]) it was 99% (active); in assay [5] (at 50.0 µM) it was 99.3% (active); in assay [6] (setting [7]) it was 90% (active); in assay [6] (setting [8]), 99% (active); in assay [6] (at 50.0 µM) it was 99.5% (active).

For `Clc1ccccc1CCc1cc(-c2ccccc2)n[nH]1`, the growth inhibition is -14% in assay [1] (setting [7]); 97% (active) in assay [1] (setting [8]); 96.8% (active) in assay [1] (at 50.0 µM); -26% in assay [2] (setting [7]); 98% (active) in assay [2] (setting [8]); 94.7% (active) in assay [2] (at 50.0 µM). In addition, the growth inhibition in assay [3] (setting [7]) was -6%; in assay [3] (setting [8]) it was 97% (active); in assay [3] (at 50.0 µM) it was 95.6% (active); in assay [4] (setting [7]), -13%; in assay [4] (setting [8]) it was 97% (active); in assay [4] (at 50.0 µM), 88.9% (active). Moreover, the growth inhibition was 16% in assay [5] (setting [7]); 97% (active) in assay [5] (setting [8]); 93.2% (active) in assay [5] (at 50.0 µM); -4% in assay [6] (setting [7]); 97% (active) in assay [6] (setting [8]); 97.7% (active) in assay [6] (at 50.0 µM).

As to `O=[N+]([O-])c1cc(I)cc(/C=N/NS(=O)(=O)c2ccc(F)cc2)c1O`, the growth inhibition in assay [1] (setting [7]) is 16%; in assay [1] (setting [8]), 36%; in assay [1] (at 50.0 µM), 84.2% (active); in assay [2] (setting [7]) it was 12%; in assay [2] (setting [8]), 31%; in assay [2] (at 50.0 µM), 77.7% (active). Besides, the growth inhibition was 19% in assay [3] (setting [7]); 47% in assay [3] (setting [8]); 89.5% (active) in assay [3] (at 50.0 µM); 0% in assay [4] (setting [7]); 15% in assay [4] (setting [8]); 77.8% (active) in assay [4] (at 50.0 µM). Further, the growth inhibition in assay [5] (setting [7]) is 3%; in assay [5] (setting [8]) it was 17%; in assay [5] (at 50.0 µM) it was 53%; in assay [6] (setting [7]), 17%; in assay [6] (setting [8]), 45%; in assay [6] (at 50.0 µM), 93% (active).

As to `CC(C)(C)CC(C)(C)c1ccc(O)c(Cl)c1`, the growth inhibition in assay [1] (setting [7]) is -3%; in assay [1] (setting [8]), 93% (active); in assay [1] (at 50.0 µM), 99.1% (active); in assay [2] (setting [7]), -3%; in assay [2] (setting [8]), 90% (active); in assay [2] (at 50.0 µM) it was 76.5% (active). For the same compound, the growth inhibition was -2% in assay [3] (setting [7]); 50% in assay [3] (setting [8]); 91.2% (active) in assay [3] (at 50.0 µM); -6% in assay [4] (setting [7]); 86% (active) in assay [4] (setting [8]); 49.9% in assay [4] (at 50.0 µM). Moreover, the growth inhibition in assay [5] (setting [7]) is -4%; in assay [5] (setting [8]), 90% (active); in assay [5] (at 50.0 µM) it was 78.4% (active); in assay [6] (setting [7]), -4%; in assay [6] (setting [8]) it was 95% (active); in assay [6] (at 50.0 µM), 99.5% (active).

`Nc1ccc2c(SCC(=O)Nc3ccccc3-c3ccccc3NC(=O)CSc3c4ccccc4nc4cc(N)ccc34)c3ccccc3nc2c1`: the growth inhibition in assay [1] (setting [7]) was 25%; in assay [1] (setting [8]), 97% (active); in assay [1] (at 50.0 µM), 90% (active); in assay [2] (setting [7]), 24%; in assay [2] (setting [8]) it was 98% (active); in assay [2] (at 50.0 µM) it was 92.5% (active). Also, the growth inhibition in assay [3] (setting [7]) was 33%; in assay [3] (setting [8]) it was 97% (active); in assay [3] (at 50.0 µM), 91.2% (active); in assay [4] (setting [7]), 17%; in assay [4] (setting [8]) it was 97% (active); in assay [4] (at 50.0 µM), 78.8% (active). Moreover, the growth inhibition in assay [5] (setting [7]) was 27%; in assay [5] (setting [8]), 97% (active); in assay [5] (at 50.0 µM) it was 90.5% (active); in assay [6] (setting [7]), 11%; in assay [6] (setting [8]), 96% (active); in assay [6] (at 50.0 µM), 87.5% (active).

As for `O=[N+]([O-])c1cc2ccc(O)cc2c2ccccc12`, the growth inhibition in assay [1] (setting [7]) is -1%; in assay [1] (setting [8]) it was 89% (active); in assay [1] (at 50.0 µM) it was 93.5% (active); in assay [2] (setting [7]), -8%; in assay [2] (setting [8]), 85% (active); in assay [2] (at 50.0 µM), 94.2% (active). Moreover, the growth inhibition in assay [3] (setting [7]) is 10%; in assay [3] (setting [8]), 86% (active); in assay [3] (at 50.0 µM), 96.3% (active); in assay [4] (setting [7]), -1%; in assay [4] (setting [8]), 60%; in assay [4] (at 50.0 µM), 95.2% (active). The growth inhibition in assay [5] (setting [7]) is -3%; in assay [5] (setting [8]) it was 86% (active); in assay [5] (at 50.0 µM), 96.2% (active); in assay [6] (setting [7]) it was -7%; in assay [6] (setting [8]), 91% (active); in assay [6] (at 50.0 µM) it was 93.7% (active).

Take `COC(=O)/C=C/c1cccc[n+]1[O-]`: the growth inhibition is 3% in assay [1] (setting [7]); -6% in assay [1] (setting [8]); 44.6% in assay [1] (at 50.0 µM); 3% in assay [2] (setting [7]); -4% in assay [2] (setting [8]); -2.85% in assay [2] (at 50.0 µM). Besides, the growth inhibition in assay [3] (setting [7]) is 4%; in assay [3] (setting [8]) it was -6%; in assay [3] (at 50.0 µM) it was 0.55%; in assay [4] (setting [7]), 4%; in assay [4] (setting [8]) it was -15%; in assay [4] (at 50.0 µM), 54.8%. Besides, the growth inhibition was 4% in assay [5] (setting [7]); 0% in assay [5] (setting [8]); -4.4% in assay [5] (at 50.0 µM); -1% in assay [6] (setting [7]); -11% in assay [6] (setting [8]); 17.8% in assay [6] (at 50.0 µM).
